From PubChem BioAssay
Results filed as inconclusive are left out. The source made the active and inactive calls.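 The calls were made as follows, unless noted: active = normalized viability below 100% at a tested concentration; inactive = the rest.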

How the values were obtained:
[1] = viability loss in pontine glioma line – cell-based, SU-DIPG-XVII, MIPE5.0, CellTiter-Glo, qHTS, dose response (AID 1347060; cut-off not given, nearly all actives have AC50 up to about 26 µM;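 as to AC50: cells exposed to compound for 48 hours before viability readout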); settings: CellTiter-Glo ATP luminescence
[2] = viability loss in pontine glioma line – cell-based, SU-DIPG-XIII, MIPE4.0, CellTiter-Glo, qHTS, dose response (AID 1347061; cut-off not given, nearly all actives have AC50 up to about 37 µM;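 also: cells exposed to compound for 48 hours before readout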); settings: CellTiter-Glo ATP luminescence
[3] = viability loss in pontine glioma line – cell-based, JHH-DIPG-1, MIPE4.0, CellTiter-Glo, qHTS, dose response (AID 1347062; cut-off not given, nearly all actives have AC50 up to about 27 µM;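 as to AC50: cells exposed to compound for two days before readout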); settings: JHH-DIPG-1 viability, CellTiter-Glo ATP luminescence
[4] = viability loss in pontine glioma line – cell-based, SU-DIPG-IV, MIPE4.0, CellTiter-Glo, qHTS, dose response (AID 1347063; cut-off not given, nearly all actives have AC50 up to about 30 µM;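 also: compound exposure lasted 48 hours before the viability readout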); settings: CellTiter-Glo ATP luminescence
[5] = viability loss in pontine glioma line – cell-based, SU-DIPG-XIII, MIPE5.0, CellTiter-Glo, qHTS, dose response (AID 1347064; cut-off not given, nearly all actives have AC50 up to about 23 µM;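 as to AC50: cells exposed to compound for 48 hours before the viability read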); settings: CellTiter-Glo ATP luminescence
[6] = viability loss in pontine glioma line – cell-based, SU-DIPG-XXV, MIPE5.0, CellTiter-Glo, qHTS, dose response (AID 1347065; cut-off not given, nearly all actives have AC50 up to about 26 µM;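 also: cells exposed to compound for 48 hours before ATP readout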); settings: CellTiter-Glo ATP luminescence
[7] = growth inhibition of DIPG cells – cell-based, MIPE4.0 library, CellTiter-Glo luminescence, qHTS (AID 1347066; cut-off not given, nearly all actives have AC50 up to about 30 µM;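 also: cells exposed to compound for 48 hours before readout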); settings: SU-DIPG-VI viability, CellTiter-Glo ATP luminescence
[8] = JHH-DIPG-1 glioma cell viability, MIPE5.0 library, CellTiter-Glo luminescence, qHTS (AID 1347067; cut-off not given, nearly all actives have AC50 up to about 26 µM;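 also: cells exposed to compound for 48 hours before readout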); settings: JHH-DIPG-1 glioma viability, CellTiter-Glo ATP luminescence
[9] = growth inhibition of DIPG cells – cell-based, MIPE5.0 library, qHTS (AID 1347068; cut-off not given, nearly all actives have IC50 up to about 30 µM;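 as to IC50: cells exposed to compound for 48 hours before viability readout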); settings: SU-DIPG-XXV viability
[10] = compounds altering HSF1 focus formation in cells – imaging, Selleck Cancer Library (AID 1347162; in the data active = plate-normalised HSF1 focus index below about 0.46); settings: human cells, HSF1 nuclear foci imaging, at 10 µM; SSMD: measured here: HSF1 foci SSMD mean; cell count: measured here: cell number; plate-normalised HSF1 focus index: stronger effect = lower value
[11] = drug combination growth inhibition, ovarian cancer – cell-based, oncology-focused library, rucaparib conditional, profiling panel (AID 1508598); settings: patient-derived ovarian cancer cells, CellTiter-Glo viability, 144 h, stronger effect = lower value
[12] = viability loss with induced miR-34 in A549 – imaging, A549 dox-inducible miR-34, nuclei and caspase counts, primary screen (AID 1347080;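 active = compounds whose cell count with miR-34 switched on is under 0.7 times the count with it off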); settings: A549 miR-34 inducible, Hoechst nuclei count, 48 h
[13] = MELAS cybrid and Rieske KO viability enhancers – cell-based, MELAS cybrids, Rieske KO mouse fibroblasts, CellTiter-Glo, primary screen (AID 1508586;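 active = mean z-score across replicates of 1.96 or higher in either the MELAS or the Rieske mutant cell line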;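 also: z relative to plate mean and SD of compound and empty wells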); settings: low glucose
[14] = stronger effect = lower value, cell number ratio, induced over uninduced
[15] = measured here: relative caspase fold change +Dox/-Dox
[16] = measured here: total cells with miR-34 induction, stronger effect = lower value
[17] = measured here: total cells without miR-34 induction
[18] = MELAS cybrid survival, CellTiter-Glo 48 h, stronger effect = higher value
[19] = Rieske KO mouse fibroblast survival, CellTiter-Glo 72 h

CCC[C@H](NC(=O)/C(C#N)=C/c1cccc(Br)n1)c1ccccc1
-18.6: SSMD [10]
inactive: viability ([11]; at 0.000305 µM, OCI-C5x cells, with rucaparib 10 µM, 100% = cells with rucaparib alone) 119% | viability ([11]; at 0.000305 µM, OCI-C5x cells, without rucaparib) 122% | viability ([11]; at 0.000305 µM, OCI-P5x cells, without rucaparib) 113% | viability ([11]; at 0.00122 µM, OCI-C5x cells, with rucaparib 10 µM, 100% = cells with rucaparib alone) 114% | viability ([11]; at 0.00122 µM, OCI-C5x cells, without rucaparib) 137% | viability ([11]; at 0.00122 µM, OCI-P5x cells, without rucaparib) 111% | viability ([11]; at 0.00488 µM, OCI-C5x cells, with rucaparib 10 µM, 100% = cells with rucaparib alone) 121% | viability ([11]; at 0.00488 µM, OCI-C5x cells, without rucaparib) 137% | viability ([11]; at 0.00488 µM, OCI-P5x cells, without rucaparib) 114% | viability ([11]; at 0.0195 µM, OCI-C5x cells, with rucaparib 10 µM, 100% = cells with rucaparib alone) 111% | viability ([11]; at 0.0195 µM, OCI-C5x cells, without rucaparib) 135% | viability ([11]; at 0.0195 µM, OCI-P5x cells, with rucaparib 20 µM, 100% = cells with rucaparib alone) 104% | viability ([11]; at 0.0195 µM, OCI-P5x cells, without rucaparib) 110% | viability ([11]; at 0.0781 µM, OCI-C5x cells, with rucaparib 10 µM, 100% = cells with rucaparib alone) 108% | viability ([11]; at 0.0781 µM, OCI-C5x cells, without rucaparib) 128% | viability ([11]; at 0.0781 µM, OCI-P5x cells, with rucaparib 20 µM, 100% = cells with rucaparib alone) 104% | viability ([11]; at 0.0781 µM, OCI-P5x cells, without rucaparib) 128% | viability ([11]; at 0.313 µM, OCI-C5x cells, with rucaparib 10 µM, 100% = cells with rucaparib alone) 126% | viability ([11]; at 0.313 µM, OCI-C5x cells, without rucaparib) 134% | viability ([11]; at 0.313 µM, OCI-P5x cells, with rucaparib 20 µM, 100% = cells with rucaparib alone) 102% | viability ([11]; at 0.313 µM, OCI-P5x cells, without rucaparib) 123% | viability ([11]; at 1.25 µM, OCI-C5x cells, with rucaparib 10 µM, 100% = cells with rucaparib alone) 106% | viability ([11]; at 1.25 µM, OCI-C5x cells, without rucaparib) 141% | viability ([11]; at 1.25 µM, OCI-P5x cells, without rucaparib) 111% | viability ([11]; at 5 µM, OCI-C5x cells, without rucaparib) 102%
active: AC50 [1] 3.32 µM | AC50 [2] 26.4 µM | AC50 [3] 3.32 µM | AC50 [4] 2.35 µM | AC50 [5] 3.32 µM | AC50 [6] 2.63 µM | AC50 [7] 9.35 µM | AC50 [8] 4.68 µM | IC50 [9] 16.6 µM | plate-normalised HSF1 focus index [10] 0.0433 | viability ([11]; at 0.000305 µM, OCI-P5x cells, with rucaparib 20 µM, 100% = cells with rucaparib alone) 94.8% | viability ([11]; at 0.00122 µM, OCI-P5x cells, with rucaparib 20 µM, 100% = cells with rucaparib alone) 95.1% | viability ([11]; at 0.00488 µM, OCI-P5x cells, with rucaparib 20 µM, 100% = cells with rucaparib alone) 98.7% | viability ([11]; at 1.25 µM, OCI-P5x cells, with rucaparib 20 µM, 100% = cells with rucaparib alone) 46.8% | viability ([11]; at 5 µM, OCI-C5x cells, with rucaparib 10 µM, 100% = cells with rucaparib alone) 8.18% | viability ([11]; at 5 µM, OCI-P5x cells, with rucaparib 20 µM, 100% = cells with rucaparib alone) 2.03% | viability ([11]; at 5 µM, OCI-P5x cells, without rucaparib) 8.95%
6540: cell count [10]

NC(=O)c1ccc(N(C(N)=O)c2c(F)cccc2F)nc1-c1ccc(F)cc1F
9290: cell count [12, 16]
-0.467: z-score [13, 19]
10300: cell count [12, 17]
0.736: fold change [12, 15]
inactive: outcome [1] | outcome [2] | outcome [3] | outcome [4] | outcome [5] | outcome [6] | outcome [7] | outcome [8] | outcome [9] | fold change [12, 14] 0.9 | z-score [13, 18] -0.391

CC(C)c1ccc(Cn2ccc3c4c(N)nc(NC5CC5)nc4ccc32)cc1
3190: cell count [10]
-7.04: SSMD [10]
inactive: plate-normalised HSF1 focus index [10] 0.581
active: AC50 [1] 2.63 µM | AC50 [2] 20.9 µM | AC50 [3] 4.69 µM | AC50 [4] 4.18 µM | AC50 [5] 6.61 µM | AC50 [6] 2.63 µM | AC50 [7] 18.7 µM | AC50 [8] 5.25 µM | IC50 [9] 3.72 µM

CC[C@H](CC[C@@H](C)[C@H]1CC[C@H]2[C@@H]3CC=C4C[C@@H](O)CC[C@]4(C)[C@H]3CC[C@]12C)C(C)C
inactive: outcome [1] | outcome [2] | outcome [3] | outcome [4] | outcome [5] | outcome [6] | outcome [7] | outcome [8] | outcome [9] | fold change [12, 14] 0.94
8770: cell count [12, 16]
9330: cell count [12, 17]
0.534: fold change [12, 15]

O=C(c1ccc(C(=O)N2CCC(N3CCCC3)CC2)c(Nc2ccccc2)c1)N1CCC(N2CCCC2)CC1
inactive: outcome [1] | outcome [2] | outcome [3] | outcome [4] | outcome [5] | outcome [6] | outcome [7] | outcome [8] | outcome [9] | fold change [12, 14] 0.897 | z-score [13, 18] -0.111
-0.294: z-score [13, 19]
8000: cell count [12, 16]
1.63: fold change [12, 15]
8920: cell count [12, 17]
